Bioassay records (PubChem)
HT1080 IDH1KD tx: qHTS for induction of synthetic lethality in tumor cells producing 2HG: qHTS for the HT-1080-IDH1KD cell line. 360,000 tested, 2% active. HT-1080 IDH1 knockdown viability, ATP luminescence, 48 h. Potency, µM (top dose mostly 46.1 µM), usual class: cytotoxic
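Luminescent ATP read-out (CellTiter-Glo, 10 min at room temperature) after 48 h compound exposure at 37 °C gave viability of IDH1-knockdown HT-1080 cells. Activity was normalised to DMSO and cell-free wells, then fitted as concentration-response curves.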
IL-1B inflam inh: qHTS for Inhibitors of Inflammasome Signaling: IL-1-beta AlphaLISA Primary Screen. THP-1 LPS/ATP IL-1B secretion, AlphaLISA, 16 h; active compounds read low. activity change, % at 57.5 µM. 360,000 tested, 4.7% active; in the data active = activity change below about -50%; inconclusive = mostly about -30% to -49%
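THP-1 cells pretreated 1 hr with compounds (up to 57.5 uM final), then stimulated with LPS (250 ng/mL final) plus ATP (1.25 mM final); secreted IL-1B measured by AlphaLISA after 16 hr, decreased signal indicating inhibition.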
KB-3-1 tox: qHTS assay for MDR1-selective chemotherapeutics: Primary screen using the parental adenocarcinoma cell KB-3-1. KB-3-1 viability, CellTiter-Glo ATP luminescence, 72 h. Potency, µM (titrated, usually from 46.1 µM), hits mostly cytotoxic. 400,000 tested, 1.4% active; note: nearly all actives have a fitted effect of over 60% in size
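Multi-concentration cytotoxicity screen in KB-3-1 cells grown in DMEM lacking phenol red with 10% FBS. After 72 h at 37 °C with compound, ATP-dependent luminescence was recorded.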
HT1080-NT tox: qHTS for induction of synthetic lethality in tumor cells producing 2HG: qHTS for the HT-1080-NT fibrosarcoma cell line; HT-1080-NT fibrosarcoma viability, CellTiter-Glo ATP luminescence, 48 h; Potency, µM (titrated, usually from 46.1 µM), actives largely listed as cytotoxic; 360,000 tested, 1.6% active; AID 686970, 2013;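 note: NT is the 2HG producing partner of a matched IDH1 knockdown line; nearly all actives have a fitted effect of over 55% in size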
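Fibrosarcoma NT cells, 750 per well in 5% FBS RPMI, were exposed to compound for 48 hours. Viability: CellTiter-Glo luminescence.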
KB-V1 cytotox: qHTS assay for MDR1-selective chemotherapeutics: Primary screen using the drug-selected MDR subline cells KB-V1. KB-V1 MDR cells viability, CellTiter-Glo, 72 h. Potency, µM (doses to about 46.1 µM), most hits filed as cytotoxic. 400,000 tested, 3.4% active. AID 1347076, 2019; note: nearly all actives have a fitted effect of over 60% in size
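qHTS viability screen in drug-selected KB-V1 MDR cells: 72 h compound treatment at 37 degrees C, ATP luminescence end point.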
Hits are given with their value; - = inactive; ? = inconclusive; . = no result shown; ! = not active in a repeat; [ ] = another dose, or the depositor's remark. Rows were chosen to be rich in hits. Some 8.8% of all compounds tested hit in one or more screens of this group. Unless noted, calls come from the whole dose curve; as a rule, active = well fitted curve in the direction sought with a large enough effect; inconclusive = small, poorly fitted or top-dose-only effect, or another doubt; inactive = no such curve, though single readings can be large; an effect the other way counts as inactive or inconclusive.

SMILES	HT1080 IDH1KD tx	IL-1B inflam inh	KB-3-1 tox	HT1080-NT tox	KB-V1 cytotox
O=C(c1ccco1)N1CCCN(Cc2cn[nH]c2-c2ccc(-c3ccccc3)cc2)CC1	-	-82	-	-	?
CCN(CC)C(=O)c1ccc2nc([C@H]3C[C@H](O)[C@@H](CO)O3)[nH]c2c1	-	-	-	-	-
CCC1NC(=O)c2cc3ccccc3cc2-n2c1nc1cc(OC)c(OC)cc1c2=O (stereo not drawn)	-	-	-	-	-
COc1ccccc1NC(=O)c1oc2ccccc2c1NC(=O)c1cccc(OC)c1OC	.	.	12µM	.	?
O=C(c1cc(COc2ccc(-n3cncn3)cc2)on1)N1CCCC1	-	-	-	-	-
OC(COCCOc1ccc(Br)cc1)CN1CCN(Cc2ccccc2)CC1 (stereo not drawn)	-	?	?	-	-
Cc1ccc(NC(=O)c2cc(S(=O)(=O)NCCC3=CCCCC3)ccc2F)cc1F	?	-77	10µM!	?	10µM!
CC(=O)C(Cc1ccccc1)NC(=O)COc1ccc2c(c1)OCO2 (stereo not drawn)	-	-	-	-	-
C=CCN=C(NC#N)SCC(=O)c1cccc(OC)c1	?	-57	-	-	?
COc1ccc(S(=O)(=O)N2CCCCC2)cc1NC(=O)C1CC(=O)N(Cc2ccccc2)C1 (stereo not drawn)	-	-	-	-	-
COc1ccc(-c2c(-c3cc(OC)c(OC)c(OC)c3)noc2C)cn1	1.46µM	-	1.64µM	?	1.64µM!
CCOC(=O)C1=C(C)NC(=S)NC1/C=C/c1ccccc1 (stereo not drawn)	-	-	-	-	-
CCOC(=O)c1[nH]c(C)c(C(=O)Nc2cc(Cl)ccc2C)c1C	0.0891µM	-	?	0.316µM	0.461µM
COc1ccc(NC(=O)Cn2ccc3c(OC)cccc3c2=O)cc1	-	-	-	-	-
CCc1cc(C(=O)Nc2cc(S(=O)(=O)N3CCCCC3)ccc2N2CCN(C)CC2)sc1C	?	-70	23µM	?	-
Cc1cc(=O)oc2cc(Oc3ncccc3[N+](=O)[O-])ccc12	-	-	-	-	-
OC1(c2ccc(Cl)cc2)CN(c2ccccc2)C2=[N+]1CCS2 (stereo not drawn)	?	-78	-	-	?
O=S(=O)(c1ccc(-c2csc(=Nc3ccccc3)n2CCCN2CCOCC2)cc1)N1CCOCC1	-	-61	-	-	-
CC(C)c1ccc(/C=N/NC(=O)c2ccccc2Cl)cc1	6.5µM	-	15µM	7.3µM	4.6µM
COc1ccc(-c2ccc3[nH]c4c(c3c2)CCN2C(=O)[C@@H]([C@H](C)O)[C@@H](N(C)C(=O)Nc3ccccc3)C[C@@H]42)cc1	16µM	-	?	23µM	?
COC(=O)c1ccccc1NC(=O)C1(c2cccs2)CCOCC1	.	.	-	.	-
COc1cc2nc(N3CCN(C)CC3)nc(NC3CC3)c2cc1OC	-	.	.	-	.
CCc1ccc(/C=N/NC(=O)c2cc(C3CC3)nc3ccccc23)s1	1.8µM	-	5.2µM	?	5.2µM
O=C(c1cccc(C(F)(F)F)c1)N1CCC(O)(CS(=O)(=O)Cc2ccccc2)CC1	-	-	-	-	-
Cc1cc(N2O[C@H]3C=C[C@@H]2C3)no1	-	-	-	-	-
SMILES	HT1080 IDH1KD tx	IL-1B inflam inh	KB-3-1 tox	HT1080-NT tox	KB-V1 cytotox
COc1cc(CN2CCc3ccccc3C2)ccc1O	?	-90	2.9µM	?	13µM
CN(CC(=O)NCC(=O)Nc1ccc(F)c(F)c1F)C1CCS(=O)(=O)C1 (stereo not drawn)	-	-	-	-[9.24 µM]	?
CCCOC(=O)N[C@@H]1C(=O)N2C(C(=O)OCCC)=C(C)CS[C@H]12	-	-	16µM!	?	?
Cc1cc(NC(c2nnc(-c3ccccc3)o2)c2ccccc2F)ccc1Br (stereo not drawn)	.	.	?	.	-
Cn1cccc1C(NC(=O)c1ccccc1)C(Cl)(Cl)Cl (stereo not drawn)	-	-	-	-	-
COC(=O)c1[nH]c2cc(C)ccc2c1NC(=O)CN1CCOCC1	-	-	-	-	-
CCOC(=O)COc1cccc2c(=O)n(CC(=O)NCc3ccc4c(c3)OCO4)ccc12	?	-	?	4.6µM	-
COc1ccc(C(NC(=O)C2CCN(CCOc3ccc(F)cc3)CC2)c2cccs2)cc1 (stereo not drawn)	?	.	-	?	-
CC1CCC(N2CCN(c3ccc([N+](=O)[O-])cc3)CC2)CC1 (stereo not drawn)	-	-	-	-	-
Cc1ccc(S(=O)(=O)N(C)c2ccc(C(=O)Nc3ccccc3C(=O)N3CCOCC3)cc2)cc1	-	-	-	-	?
O=C(NCCc1ccccc1)c1nc2c(nnn2Cc2ccccc2Cl)c(=O)[nH]1	?	-	-	-	14.6µM
OC[C@@H]1CN(Cc2ccc(F)cc2)C[C@H](n2cnc3c(N4CCCC4)ncnc32)O1	-	-91.4	-	?	?
COc1ccc(OCC(=O)N2c3ccc(C)cc3C3CN(C)CCC32)cc1 (stereo not drawn)	-	-	-	-	-
Cc1ccc(-c2cc(C(=O)N/N=C/c3c(C)nn(-c4ccccc4)c3C)n[nH]2)s1	1.8µM	-	-	1.6µM	-
O=C(Nc1cccc(Cl)c1)c1cccc(Oc2ccc([N+](=O)[O-])cc2Cl)c1	?	-59	-	?	?
C=CCn1c(NS(=O)(=O)c2ccccc2)c(S(=O)(=O)c2ccc(C)cc2)c2nc3ccccc3nc21	-	-84	?	-	13µM
Oc1oc(-c2ccccc2)nc1C=Nc1ccccc1	-	-54.8	-	-	-
Cc1ccc(C)c(NC(=O)c2cc(S(=O)(=O)N3CCCCCC3)ccc2F)c1	.	.	-	.	-
CC(NC(=O)c1noc2c1CCCC2)c1ccccc1 (stereo not drawn)	-	-	-	-	16µM
CC(C)(C)NCc1cc(Cl)ccc1OCc1cccs1	-	-	-	-	?
Cc1csc2nc(O)c(C(=O)NCCCc3ccccc3)c(=O)n12	-	-	?	-	16.4µM
CN(C)c1ccc(CC(=O)N2CCCC(c3cc(C(=O)Nc4ccc5c(c4)OCO5)no3)C2)cc1 (stereo not drawn)	?	-	-	-	-
CNC(=O)C[C@H]1C(=O)N(Cc2ccccc2)C[C@@H]1Cc1ccccc1	-	-	-	-	-
